Autofluor counter – compound fluorescence in toxin protease inhibitor counterscreen; AID 624483; fluorescence intensity (concentration not given with the values); 360,000 compounds, 3.1% hits; compound autofluorescence counterscreen, microsphere flow cytometry; active compounds read high; in the data active = fluorescence intensity above about 16000; inconclusive = no clear call, values can overlap the other calls
BH1578 lux ind – inducers of Vibrio cholerae quorum light production without autoinducers. V. cholerae BH1578 lux reporter, luminescence, 6 h. AID 588436. activation, % at 18.7 µM. 350,000 compounds, 0.16% hits; in the data active = activation mostly above about 9.7%, no sharp cut-off; inconclusive = no clear call, values can overlap the other calls; inactive = mostly below about 3.7%
BoNT-A LC inh2 – inhibitors of Botulinum neurotoxin A light chain protease | AID 588499 | multiplex microsphere protease substrate cleavage, flow cytometry | inhibition, % at 10 µM | 360,000 compounds, 0.17% hits; note: plate controls were buffer without enzyme for full effect and enzyme alone for no effect
Anthrax LF inh2 – inhibitors of Bacillus anthracis lethal factor protease | P15917 | multiplex microsphere protease cleavage assay, LF | inhibition, % at 10 µM | 360,000 compounds, 0.12% hits; note: plate controls were buffer without enzyme for full effect and enzyme alone for no effect
Target sequence (P15917 whole entry, looked up): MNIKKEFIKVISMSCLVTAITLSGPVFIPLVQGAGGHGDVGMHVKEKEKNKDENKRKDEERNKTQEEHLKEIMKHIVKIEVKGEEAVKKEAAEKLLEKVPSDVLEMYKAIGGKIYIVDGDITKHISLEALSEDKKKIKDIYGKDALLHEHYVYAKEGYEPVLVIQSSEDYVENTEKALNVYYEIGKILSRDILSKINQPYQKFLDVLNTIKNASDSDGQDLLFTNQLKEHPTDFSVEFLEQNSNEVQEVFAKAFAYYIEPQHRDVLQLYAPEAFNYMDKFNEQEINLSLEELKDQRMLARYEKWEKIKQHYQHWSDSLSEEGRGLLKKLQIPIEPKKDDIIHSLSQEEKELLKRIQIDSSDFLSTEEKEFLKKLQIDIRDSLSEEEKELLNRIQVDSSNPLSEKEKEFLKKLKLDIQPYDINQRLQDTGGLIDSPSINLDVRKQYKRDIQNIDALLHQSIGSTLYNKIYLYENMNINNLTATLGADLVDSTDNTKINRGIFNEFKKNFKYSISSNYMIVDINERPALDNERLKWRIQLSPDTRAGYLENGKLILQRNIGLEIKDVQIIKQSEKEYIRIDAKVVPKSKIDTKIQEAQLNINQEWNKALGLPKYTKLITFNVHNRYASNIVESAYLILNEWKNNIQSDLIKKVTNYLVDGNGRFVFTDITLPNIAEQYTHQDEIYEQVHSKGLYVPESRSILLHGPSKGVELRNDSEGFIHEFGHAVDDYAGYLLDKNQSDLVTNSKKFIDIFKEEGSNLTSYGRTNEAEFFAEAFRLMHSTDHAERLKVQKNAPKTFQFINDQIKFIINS
BoNT F protease – blocks Botulinum neurotoxin F light chain protease | Multiplex microsphere protease cleavage assay, flow cytometry | inhibition, % at 10 µM | 360,000 compounds, 0.22% hits | AID 588497; in the data active = inhibition above about 35%, passing the limit was not always enough; inconclusive = no clear call, values can overlap the other calls; note: plate controls were buffer without enzyme for full effect and enzyme alone for no effect
Numbers without * were called inactive; i = inactive; ? = inconclusive; . = no result given. Shown are actives, neighbours in structure and some others; about 3.5% of the full set was active somewhere. Cut-off read from the data, not from the text of the source, unless noted: active = inhibition above about 30%; inconclusive = no clear call, values can overlap the other calls; inactive = below that.

SMILES	Autofluor counter	BH1578 lux ind	BoNT-A LC inh2	Anthrax LF inh2	BoNT F protease
O=C(C1=C(O)C(=O)N(c2ccccc2)C1c1ccc([N+](=O)[O-])cc1)c1cccs1 (stereo unspecified)	4553	4	0	-2	2
COc1ccccc1N(CC(=O)N1CCc2ccccc2C1)S(C)(=O)=O	4823	0	0	4	-6
CC(=O)Oc1c(Cl)c(N2CCOCC2)c(OC(C)=O)c2ccccc12	17480*	i	-2	-3	-4
O=C(c1ccc(Cl)cc1)c1oc2ccccc2c1CS(=O)c1ccc(Cl)cc1 (stereo unspecified)	22309*	-2	?	-1	1
O=C(Nc1ccccc1)c1ccc2nc(-c3ccco3)c(-c3ccco3)nc2c1	19000*	-1	?	19	24
CCCOc1ccc(C(CC(=O)O)NC(=O)C23CC4CC(CC(C4)C2)C3)cc1 (stereo unspecified)	23418*	0	0	-1	0
CC(=O)N1CCN(C(=O)c2oc3ccccc3c2C)CC1	5781	i	1	-2	5
NC(=O)C1CCN(C(=O)Nc2csc3ccccc23)CC1	.	i	.	.	.
O=C(Nc1ccccc1C(=O)NCCCn1ccnc1)c1ccccc1	20501*	0	-1	-1	-2
COc1ccc(C2=NOC(C(=O)NCCN3CCOCC3)C2)cc1 (stereo unspecified)	21268*	0	-2	0	0
CCOc1ccc(S(=O)(=O)n2cc(-c3ccccc3)c(N)n2)cc1	23986*	0	-2	-3	-4
CCOc1ccccc1-c1nc(CN2CCN(C(=O)c3ccco3)CC2)c(C)o1	5496	0	0	-1	-1
CCN(CC)S(=O)(=O)c1cc(NC(=O)C2CSC3(C)CCC(=O)N23)ccc1C (stereo unspecified)	4074	0	0	14	4
COc1ccc(OC)c(S(=O)(=O)NCc2ccccc2)c1	16582*	1	-1	-3	-6
COc1ccc(OC)c(N=c2oc3c(OC)cccc3cc2C(=O)NCc2ccco2)c1	16799*	i	0	-4	-6
C1=C(CCNCc2ccccc2)CCCC1	23029*	-1	?	-2	-5
CNC(=S)NNC(=O)c1cccn(Cc2cccc(Cl)c2)c1=O	24235*	i	-2	0	-3
COC(=O)c1ccc(NC(=O)CSc2nc3ccccc3c(=O)[nH]2)cc1	20547*	0	0	-1	0
COc1cccc(CNC(=O)CCCn2c(=S)[nH]c3cc4c(cc3c2=O)OCO4)c1	5427	i	-1	2	0
C=CC[n+]1ccc(/C=C2\C=Cc3cc(C)ccc3N2CC)c2ccccc21	2891	i	24	6	-19
N#C/C(=C/c1ccc(F)cc1)c1nc(CCN2C(=O)c3ccccc3C2=O)cs1	16963*	-1	-2	-3	-7
Cc1cc(C)n2nc(SCC(=O)Nc3ccccc3)nc2n1	4384	-5	-2	-2	-4
C=CCOc1ccccc1C1NC(=O)NC(C)=C1C(=O)NCc1ccccc1 (stereo unspecified)	17255*	0	?	1	-5
O=C(Nc1cccc(-n2cnnn2)c1)c1ccc(OC(F)(F)F)cc1	5062	0	2	0	3
O=C(CCCCCn1c(=S)[nH]c2ccccc2c1=O)N1CCC2(CC1)OCCO2	21724*	i	3	1	8
SMILES	Autofluor counter	BH1578 lux ind	BoNT-A LC inh2	Anthrax LF inh2	BoNT F protease
O=C(C1=NOC(CNc2ncc(C(F)(F)F)cc2Cl)C1)N1CCOCC1 (stereo unspecified)	2182	0	-1	1	-7
Cc1onc(-c2ccccc2)c1C(=O)OCC(=O)Nc1ccc2c(c1)OCO2	19429*	i	2	-2	2
O=C(CSc1nnc(-c2ccccc2)n1-c1ccccc1)c1cccs1	21163*	-1	?	-1	-6
COC(=O)c1c(C)cc(C)c2c1CC(C)(C)C2=O	8410	-1	-6	2	-38
COC(=O)c1ccc(OCC2c3cc(OC)c(OC)cc3CCN2C(=O)c2ccco2)cc1 (stereo unspecified)	19776*	i	3	-8	4
COc1ccccc1NC(=O)CSc1nnc(-c2ccco2)n1N	4144	i	1	-2	7
COC(=O)N1CCCc2cc(C)ccc21	4579	i	-1	-3	-2
COc1cccc(N2CCc3c(C)nc4ccc(Cl)cc4c32)c1	3742	1	-1	5	-8
Cc1c(O)ccc(C(=O)COc2ccccc2F)c1O	?	.	2	-12	14
O=C(CSc1nnc(-c2ccccc2Cl)o1)Nc1ccc2c(c1)OCCO2	19436*	i	1	-4	0
CC(C)c1ccc(-c2csc3nc[nH]c(=O)c23)cc1	4043	i	0	-8	?
Cc1sc2ncnc(SCC(=O)c3cccs3)c2c1C	16770*	i	-2	-2	-5
Cc1sc2nc(SCC(=O)c3cccs3)n(Cc3ccco3)c(=O)c2c1C	22489*	-4	0	0	-1
COc1ccc(NC(=O)CN(C2CCCCC2)S(C)(=O)=O)cc1Cl	21935*	-11	-3	-2	-5
Cc1cc(C(=O)NCCCN2CCCC2=O)no1	26454*	i	?	-4	-12
O=C(NCc1cccc2[nH]ccc12)C1CCC(=O)N(CCc2ccccc2)C1 (stereo unspecified)	5697	-6	0	-2	4
O=C(COC(=O)c1ccc([N+](=O)[O-])cc1)Nc1ccccc1C(=O)NC1CC1	3883	0	0	3	-5
C[C@H](CO)N1C[C@H](C)[C@@H](CN(C)C(=O)Nc2ccc3c(c2)OCO3)Oc2ccc(NC(=O)Nc3ccc4c(c3)OCO4)cc2C1=O	3737	i	-2	-5	-16
Cc1ccc(NC(=O)CN(C)C(=O)C(C)N2CCN(Cc3ccccc3C)CC2)cc1 (stereo unspecified)	5516	-1	-1	2	-6
COc1ccccc1NC(=O)/C(C#N)=C/C=C/c1ccco1	22514*	i	1	-3	0
Cc1ccc(-c2csc3ncnc(SCC(=O)c4ccc5c(c4)OCCO5)c23)cc1	19619*	i	?	1	16
Nn1c(SC/C=C/c2ccccc2)nnc1-c1cccnc1	21822*	i	3	-3	4
C=CCn1c(COC)nnc1SCC(=O)c1ccc(F)cc1	16919*	i	?	-4	-2
Cc1ccc(-n2ncc3c2CC(C)(C)CC3NC(=O)c2c(C)noc2C)cc1 (stereo unspecified)	4306	0	2	2	10
CC(=O)c1ccc(OCC(=O)Nc2ccc3c(c2)OCO3)cc1	4370	0	-1	-9	-1
O=C(NCC1CCN(c2ccc(S(=O)(=O)N3CCOCC3)cc2)CC1)c1cccc(Cl)c1	18496*	0	-3	-5	18
COc1ccc(C2N(c3ccccc3)C(=O)C2(F)F)cc1OC (stereo unspecified)	3260	1	1	-3	1
CC(C)(C)C1CCc2onc(C(=O)NC3CCCC3)c2C1 (stereo unspecified)	21049*	0	-3	-2	-6
Cc1ccc(NC(=O)C(C)OC(=O)c2ccc(NC(=O)CC#N)cc2)cc1S(=O)(=O)N1CCOCC1 (stereo unspecified)	5242	i	?	?	?

Compound activity deposited in PubChem BioAssay by several laboratories.
